From PubChem BioAssay AID485364 (National Center for Advancing Translational Sciences (NCATS), 2010)
The campaign covered roughly 360,000 compounds. About 11,000 (3.1%) were called active. About 4% were inconclusive and are not listed. The sample as a whole holds a higher share of actives than the screen did. Unmarked numbers belong to inactive results. Calls follow the shape of the dose curve; as a rule, active = well fitted inhibition curve with a large enough effect; inconclusive = small, poorly fitted or top-dose-only effect; inactive = no such curve, though single readings can be large or run the other way.

Biological target: Schistosoma mansoni thioredoxin glutathione reductase (TGR) (UniProt Q962Y6)
Experiment: qHTS Assay for the Inhibitors of Schistosoma Mansoni Peroxiredoxins; also: nearly all actives have a fitted effect of over 60% in size
Conditions: purified TGR, DTNB reduction, TNB absorbance 405 nm; series mostly up to 114 µM; activity change, negative = inhibition: at the top concentration
Description: Schistosomiasis is a major neglected tropical disease that currently affects over 200 million. It is caused by different species of flatworms, such as Schistosoma mansoni. Over the last century, drugs to treat the disease have evolved from potassium antimonyl tartrate, artemisinin, oxamniquine, to praziquantel, with praziquantel remaining the universally-used single drug of choice over the past three decades. However, transmission rates have changed little with praziquantel, and there is evidence for the development of drug resistant parasites. Because there is currently no suitable alternative therapy available, there is an urgent need to identify new targets and drugs for schistosomiasis treatment. Thioredoxin glutathione reductase (TGR), one uniquely positioned S. mansoni enzyme, has been identified as a major component of the worms' distinct and compressed antioxidant "firewall". TGR is a multifunctional enzyme that catalyzes the interconversion between reduced and oxidized forms of both glutathione (GSH) and thioredoxins, thus making it an attractive new antiparasitic target. Recently, a quantitative high-throughput screen of the NIH Molecular Libraries Small Molecule Repository (MLSMR, ~71K at the time of the screen in 2007) was performed using an assay that targeted both TGR and peroxiredoxin2 (Prx2, an H2O2-reducing enzymatic component of the S. mansoni redox "firewall") by following the decrease of NADPH fluorescence. […] Additional mechanistic link between exogenous NO donation and parasitic injury for the oxadiazole-2-oxide class of compounds was also expanded and better defined. Although the screen addressed both TGR and Prx2, the assay required post-screen target deconvolution for further characterization of the actives. In addition, the fluorescence assay was also subject to fluorescence interference from compound library members. We have developed a 1536-well-based kinetic HTS assay to address TGR alone. The assay followed the reduction of 5, 5'-dithiobis (2-nitrobenzoic acid) (DTNB) (Ellman's reagent) by NADPH and measured the increase in absorbance at 412 nm of the reaction product, TNB. […] This assay format can be used to screen the current MLSMR collection (with >300K compounds available) to find novel TGR inhibitors. Furoxan is a good choice to serve as a positive control in the primary HTS assay.
Three microliters of reagents (100 uM NADPH and 20 nM TGR or 100 uM NADPH as no-enzyme control) were dispensed into 1,536-well black clear-bottomed plates. Compounds (23 nL) were transferred via Kalypsys pin tool equipped with 1536-pin array (10 nL slotted pins, V&P Scientific, San Diego, CA). The plates were then be incubated for 15 min at room temperature, and 1 uL aliquot of 500 uM NADPH were added, immediately followed by a 1 uL aliquot of 15 mM DTNB to start the reaction. The plate was transferred to a ViewLux high-throughput CCD imager (Perkin-Elmer, Wellesley, MA) where kinetic measurements of the TNB absorbance were acquired using a 405 excitation filter. Throughout the screen, reagent bottles and all liquid lines were made light-tight to minimize reagent degradation. All screening operations were performed on a fully integrated robotic system (Kalypsys, San Diego, CA) containing one RX-130 and two RX-90 anthropomorphic robotic arms (Staubli, Duncan, SC). Library plates were screened starting from the lowest and proceeding to the highest concentration, and a "double-dipping" step of the highest concentration was required to access higher concentrations of compounds. Vehicle-only plates, with DMSO being pin-transferred to the entire column 5-48 compound area, were inserted uniformly at the beginning and the end of each library in order to monitor for and record any shifts in the background, which can be affected by reagent dispensers or loss in enzyme activity overtime. […]
% is scaled to controls: 0 for no effect and ±100 for the full control effect; potency is read from the fitted curve at half-maximal effect.

Row | Structure (SMILES) | activity change, negative = inhibition | Potency
1 | Clc1ccccc1CSc1nnc(-c2ccco2)c(-c2ccco2)n1 | – | 7.94 µM (active)
2 | Cc1cccc(NC(=O)C(C)SCc2ccccc2)c1 (stereo unspecified) | -15.1% | –
3 | Cc1ccc(CCNC(=O)c2nnc(Cc3cccc(F)c3)o2)cc1 | -8.78% | –
4 | COc1ccc(CCNC(=O)C(=O)NCC(c2ccco2)S(=O)(=O)c2cccs2)cc1OC (stereo unspecified) | – | 3.55 µM (active)
5 | CCOc1ccc(N(C)S(=O)(=O)c2cc(-c3cnc(C)o3)ccc2OC)cc1 | -9.5% | –
6 | O=C(O)CCn1cc(C=C2C(=O)NC(=S)NC2=O)c(-c2cccc(Br)c2)n1 | – | 31.6 µM (active)
7 | O=S(=O)(NCc1ccccc1)c1ccc(S(=O)(=O)N2CCCC2)cc1 | -0.62% | –
8 | O=S(=O)(c1ccccc1)c1nc(-c2ccccc2)oc1NCCCN1CCOCC1 | -7% | –
9 | O=C(NCCc1ccc(Cl)cc1)c1ccc2nc(CCc3ccccc3)oc2c1 | 11.9% | –
10 | COc1cc(/C=N/NC(=S)Nc2cccnc2)cc(OC)c1O | -21.6% | –
11 | CCCc1cc(=O)n2[nH]c(NCc3ccc(CC)cc3)nc2n1 | 11.4% | –
12 | CCCCOC(=O)CNc1nnc(SCC(=O)OCC)[nH]c1=O | – | 14.1 µM (active)
13 | Cc1ccc(C(=O)Nc2ccc(OCc3cc(=O)n4c(C)csc4n3)cc2)cc1 | 0.173% | –
14 | CCc1ccc(CN(C)Cc2nc(Cc3ccccc3)no2)nc1 | -21.7% | –
15 | COc1cccc(CNC(=O)CCc2nc(-c3ccc(C)cc3)no2)c1 | 18.6% | –
16 | O=C(CCl)Nc1cccc(CP(=O)(c2ccccc2)c2ccccc2)c1 | – | 11.2 µM (active)
17 | COc1ccc(N2CCN(Cc3nc4c(c(=O)[nH]c(=O)n4C)n3Cc3ccc(Cl)cc3)CC2)cc1 | -14.2% | –
18 | O=C(NCC(=O)N1CCN(c2ccccc2F)CC1)c1cccs1 | -1.91% | –
19 | CCOc1ccccc1NC(=O)Cn1nnc(C(=O)Nc2ccc(C)c(C)c2)c1N | -7.69% | –
20 | Cc1cccc(C)c1NC(=O)CSc1nc2c([nH]1)c(=O)n(C)c(=O)n2C | 0.969% | –
21 | COc1cc(Cl)c(NC(=O)CC(C)S(=O)(=O)c2cc3c(cc2C)NC(=O)CO3)c(OC)c1 (stereo unspecified) | -4.41% | –
22 | COc1ccc(C)cc1Nc1nc2ccccc2c2nnc(C)n12 | 1.72% | –
23 | CCOc1ccc(OCC)c(NS(=O)(=O)c2ccc3[nH]c(=O)ccc3c2)c1 | 5.65% | –
24 | CCCCCCn1nnc2sc(-c3ccccc3)cc2c1=O | 0.709% | –
25 | Cc1ccccc1C(=O)Nc1sc2c(c1C(=O)N1CCC(C)CC1)CCCC2 | -0.228% | –
26 | Cc1ccc(N2CC(NC(=O)Cc3cccs3)CC2=O)cc1 (stereo unspecified) | -1.46% | –

Row | Structure (SMILES) | activity change, negative = inhibition | Potency
27 | Cc1ccccc1C(CC(=O)c1cccs1)C(C#N)C#N (stereo unspecified) | – | 3.16 µM (active)
28 | CC(OC(=O)c1ccc2ccccc2n1)C(=O)c1ccccc1 (stereo unspecified) | -3.31% [at 57.1 µM] | –
29 | O=C(CSc1nnc(-c2ccco2)n1CC1CCCO1)c1ccccc1 (stereo unspecified) | – | 25.1 µM (active)
30 | CCOc1cc(C2C(C(=O)OC)=C(C)NC3=C2C(=O)c2ccccc23)ccc1O (stereo unspecified) | 4.85% | –
31 | Oc1ccc(-c2nc3ccc(Cl)cn3c2Nc2ccc3c(c2)OCO3)cc1 | -0.513% | –
32 | COc1ccc(Cc2nc3ccc(C(=O)NCc4ccccc4Cl)cc3o2)cc1 | 5.89% | –
33 | CC(C)c1ccc(S(=O)(=O)Nc2ccc(O)c(Sc3nc4ccccc4s3)c2)cc1 | -6.03% | –
34 | Cc1c(NC(=S)NCc2ccc(F)cc2)cccc1[N+](=O)[O-] | -22.1% | –
35 | O=C(Nc1ccc(F)cc1F)c1ccc2c(=O)n3c(nc2c1)CCCCC3 | -3.37% | –
36 | O=C(Nc1nc(-c2ccco2)c(-c2ccco2)s1)c1ccco1 | – | 7.94 µM (active)
37 | O=C(Nc1cccc2cccnc12)c1cccc2c(Br)cccc12 | -2.45% | –
38 | Cc1c(CNC2CCCCC2)c(C(=O)O)c(C)n1Cc1cccc(Cl)c1 | -3.74% | –
39 | Cc1cccc2cc(CN(Cc3cccs3)C(=S)NCc3ccco3)c(=O)[nH]c12 | 5% | –
40 | O=S(=O)(NC1CC1)c1ccc(F)c(F)c1 | 6.35% | –
41 | Cc1nc2sc(C)c(C)n2c(=O)c1S(=O)(=O)NCCc1ccc(Cl)cc1 | 0.289% | –
42 | CC(C)c1ccc(C2C(C(=O)c3ccco3)=C(O)C(=O)N2CC2CCCO2)cc1 (stereo unspecified) | 12.7% | –
43 | Cc1nnc(SCC(=O)N2CCOCC2)[nH]c1=O | -0.867% | –
44 | COc1ccc(/C=C(\C#N)c2c[nH]c3ccccc23)cc1 | – | 14.1 µM (active)
45 | NC(=O)C1CCN(C2OC(=O)c3ccccc32)CC1 (stereo unspecified) | -33.1% | –
46 | Fc1ccc(N2CCN(Cc3ccc4c(c3)OCO4)CC2)cc1 | 8.45% [at 11.4 µM] | –
47 | COc1ccc(OC)c(CNC(=O)c2c3c(nc4ccccc24)C(=O)N(C2CCCCC2)C3)c1 | 4.02% | –
48 | CC(=O)Nc1ccc(NC(=O)CCCc2nc(-c3ccc(C(C)(C)C)cc3)no2)cc1 | 0.679% | –
49 | CCOc1ccc(N2C(=O)/C(=C/c3ccc(C)o3)N(C)C2=S)cc1 | – | 28.2 µM (active)
50 | CC(CCO)Nc1nc2c([nH]1)c(=O)n(C)c(=O)n2C (stereo unspecified) | -6.03% | –
51 | COc1ccc(/C=C/C(=O)c2cc(Br)ccc(=O)c2O)cc1 | – | 15.8 µM (active)
